Laboratory results reported in PubChem BioAssay AID720697 (Broad Institute, 2013).
Results with a measured potency or affinity are listed apart. Records with an inconclusive call do not appear. Active and inactive are the calls of the source.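 The calls were made as follows: active = signal loss with fitted half-maximal concentration at or below twice the top valid tested dose in every test run; inconclusive = runs disagree, flat 30 to 70% signal loss, or poor fit; inactive = all runs flat, opposite direction, or potency beyond limit.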

Assay: HEK293T cytotoxicity, dose response, cytotoxicity control for miR-122 modulator project, cell-based, inhibitor set, cherry-pick, set 2 (AID 720697)
Conditions: HEK293T viability, CellTiter-Glo luminescence, 48 h; series mostly up to 26 µM

Row | Compound | outcome
1 | CCNC(=O)C[C@@H]1CC[C@@H]2[C@@H](COc3ccc(NC(=O)c4ccccc4)cc3C(=O)N2C)O1 | inactive
2 | COC(=O)C[C@@H]1CC[C@@H]2[C@@H](COc3ccc(NC(=O)c4cscn4)cc3C(=O)N2C)O1 | inactive
3 | C[C@H]1CN([C@@H](C)CO)C(=O)c2cc(C#CC3CCCC3)cnc2O[C@H]1CN(C)C(=O)Cc1ccccn1 | inactive
